High-throughput results (PubChem BioAssay)
DAX1 inh-1: inhibitors of human orphan nuclear receptor DAX1 (NR0B1); HEK293 Gal4-DAX1 luciferase reporter, luminescence; 340,000 compounds, 0.99% hits; AID 504766; inhibition, % at 6.75 µM; P51843;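 active = inhibition above the mean over all tested compounds plus 3 SD, cut at about 4.2% in these data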;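 also: 0% = DAX1-transfected cells with DMSO and 100% = empty-vector control cells with DMSO; inhibition shows as a rise in luminescence from relieved DAX1 repression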
Target sequence (P51843 207-470 limits assumed): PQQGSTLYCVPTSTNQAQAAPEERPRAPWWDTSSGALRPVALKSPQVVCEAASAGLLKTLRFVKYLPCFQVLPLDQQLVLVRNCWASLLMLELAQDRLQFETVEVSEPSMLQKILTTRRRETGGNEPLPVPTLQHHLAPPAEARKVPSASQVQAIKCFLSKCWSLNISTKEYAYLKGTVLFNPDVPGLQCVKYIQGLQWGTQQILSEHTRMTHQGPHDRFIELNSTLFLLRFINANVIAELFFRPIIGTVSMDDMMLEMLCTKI
GAA850 FXN act: increases GAA850 frataxin promoter reporter activity. HEK293 lucGAA850 FXN promoter luciferase reporter, 24 h; percent of 10 µM SAHA response. activation, % at 6 µM. 360,000 compounds, 0.56% hits;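 active = activation above the average of all compounds screened plus 3 SD, cutoff fixed separately per campaign, cut at about 7.5% in these data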;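 also: 0% = DMSO wells and 100% = 10 µM SAHA wells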
DAX1 inh-2: DAX1 (NR0B1) inhibition, primary screen; HEK293T StAR-luciferase reporter, SF-1/DAX-1 repression relief; inhibition, % at 6.8 µM; 370,000 compounds, 1.1% hits; AID 652010;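 active = inhibition above the mean over all tested compounds plus 3 SD, cut at about 3.6% in these data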;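 also: 0% = DAX-1 cells with DMSO and 100% = cells lacking DAX-1 with DMSO; higher inhibition means more luminescence from relief of DAX-1 repression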
hcDAF12 agonist: activates DAF-12 receptor from parasite H. contortus; activation, % at 6.8 µM; 370,000 compounds, 1.4% hits; HEK293 hcDAF-12 lit1-tk-luc reporter, luminescence; 0% DMSO, 100% Δ7-dafachronic acid;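 active = activation above the mean of all tested compounds plus 3 SD, cut at about 5.5% in these data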;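 also: 100% = response to 3 µM Δ7-dafachronic acid high control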
hgDAF12 agonist: agonists of H. glycines DAF-12 nuclear receptor. activation, % at 6.8 µM. AID 687014. HEK293 GAL4-hgDAF12 UAS-luciferase reporter, agonist luminescence; normalized to butyrate control. 370,000 compounds, 1.8% hits;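 active = activation above a cutoff set at the mean of all screened compounds plus 3 SD, cut at about 10% in these data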;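 also: 0% = DMSO wells and 100% = sodium butyrate wells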
ssDAF-12 act: S. stercoralis DAF-12 activation, primary screen | HEK293 ssDAF-12/GRIP1 lit1-tk-luc reporter, luminescence; % of 3 µM dafachronic acid response | activation, % at 6.8 µM | 370,000 compounds, 1% hits | AID 652126;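 active = activation above the mean over all tested compounds plus 3 SD, cut at about 0.9% in these data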;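 also: 0% = DMSO-only wells and 100% = 3 µM delta7-dafachronic acid wells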
Numbers without * were called inactive; . = no result shown. The list is not random: actives were taken first. Their share in the collection is about 4.5%.

SMILES | DAX1 inh-1 | GAA850 FXN act | DAX1 inh-2 | hcDAF12 agonist | hgDAF12 agonist | ssDAF-12 act
CN(C)c1ccc(-c2ccnc3c2CC(C)(C(=O)NCCc2ccccc2)O3)cc1 (stereo unspecified) | . | -1 | 0 | -1 | 2 | -1
Cc1ccc(-c2cc(C(=O)NC3=NCCS3)c3ccccc3n2)cc1C | 0 | 4 | 1 | 4 | 11* | 0
COc1ccccc1C(C#N)N1N=C(C)CC1c1ccccc1 (stereo unspecified) | 1 | 0 | 0 | -1 | -1 | -1
CCc1cc(C(=O)NNC(=S)Nc2cc(C)ccc2C)cs1 | 1 | 3 | 0 | -1 | -2 | -1
CSc1nc2ccc(NC(=O)COc3ccccc3F)cc2s1 | -1 | 2 | 3.7* | 3 | 9 | 0
Cc1cc(C)c2c(N)c3ccccc3nc2n1 | -1 | -4 | 2 | 18* | 11* | 4.0*
O=[N+]([O-])c1ccc(/C=N/Nc2ccc3ccccc3c2)o1 | 1 | 4 | -2 | 6.4* | 4 | 0
N#CC(C#N)=C1SC(=Nc2ccccc2)C(=Nc2ccccc2)N1c1ccccc1 | 4 | 4 | 4.5* | 1 | 7 | -1
COC(=O)c1ccccc1NC(=O)COC(=O)C1CCCCC1 | 4.4* | 0 | 0 | -1 | -3 | 1
Cc1ccnc(NC(c2ccsc2)c2ccc3ccc(C)nc3c2O)c1 (stereo unspecified) | 4.9* | 1 | -2 | -1 | -8 | -1
Cc1ccc(-c2csc(NC(=O)C3=COCCO3)n2)cc1 | 1 | 5 | 1 | 2 | 10 | -1
O=C(CSc1nc2c(cnn2-c2ccccc2)c(=O)[nH]1)N1CCCCC1 | 0 | 2 | 0 | -3 | 1 | -2
COC(C(=O)NNC(=O)Cc1ccc(Cl)cc1)c1ccccc1 (stereo unspecified) | 4.3* | -1 | 0 | -1 | -1 | -1
O=S1(=O)[C@H]2C[C@H](CO)O[C@@]2(CO)CN1Cc1ccc(-c2ccc(F)cc2)cc1 | -1 | 0 | -2 | -1 | 2 | -1
Cc1cccn2c(=O)c3cc(C(=O)NC(C)c4ccccc4)c(=N)n(CCCn4ccnc4)c3nc12 (stereo unspecified) | 4 | -1 | 0 | 0 | 11* | -2
Cc1ccc(S(=O)(=O)Nc2ccncc2)c(C)c1N(C)S(=O)(=O)c1ccc(F)cc1 | 1 | 0 | 0 | 5.7* | -1 | -1
N#Cc1c(F)cccc1NCCCn1ccnc1 | 4.6* | 0 | 0 | 0 | -2 | -1
COc1cccc2sc(N)nc12 | 0 | 4 | 1 | -1 | 0 | -1
CN(C)CCCNc1nc(-c2ccccc2)nc2ccccc12 | -1 | 0 | 0 | 4 | -1 | 0
Cc1occc1C(=O)N/N=C/C=C/c1ccc(N(C)C)cc1 | 1 | 2 | 3.8* | 2 | 12* | 0
CCn1c(SCC(=O)N2CCN(c3ccccc3)CC2)nc2c([nH]c3ccccc32)c1=O | 1 | 0 | 0 | 3 | 3 | 1.2*
O=C(CSc1nc2ccccc2n1Cc1ccccc1)NN=C/C=C/c1ccccc1 | . | . | 0 | 0 | -1 | -2
O=C(OCC(F)(F)F)c1cccc(COc2ccc3ccccc3c2)c1 | -5 | 4 | 5.6* | 6.1* | 15* | 0
CN(c1ccc([N+](=O)[O-])cc1/C=N/NC(=O)COc1ccccc1)C1CCCCC1 | -1 | 3 | 1 | 0 | 0 | -1
N#C/C(=N\Nc1ccccc1)C(=N)N1CCCCCC1 | 6.8* | 3 | 2 | 5 | 10 | 1
SMILES | DAX1 inh-1 | GAA850 FXN act | DAX1 inh-2 | hcDAF12 agonist | hgDAF12 agonist | ssDAF-12 act
O=C(Nc1ccccc1C(F)(F)F)NC1(C(=O)N2CCOCC2)CCCCC1 | 0 | 1 | 2 | 5.7* | 2 | 0
Cc1ccc2c(c1)N(CCCC(=O)NCc1ccc(F)cc1)C(=O)CO2 | . | . | 0 | -1 | 2 | -2
CC(=O)Nc1ccc(S(=O)(=O)N2CCN(S(=O)(=O)c3ccc(F)c(F)c3F)CC2)cc1 | 0 | 1 | 0 | 0 | 1 | -1
CC(Oc1ccc(Cl)cc1Cl)C(=O)NNC(=O)c1ccncc1 (stereo unspecified) | 4.8* | -2 | 0 | -1 | -1 | 0
COc1ccc(-c2nc3c([nH]2)c(=O)n(C)c(=O)n3C)c(OC)c1 | 1 | 3 | 0 | 3 | 3 | 1.1*
COC(=O)C1CN(C2CCCC2)CCS(=O)(=O)N1Cc1cn(Cc2ccc(OC)cc2)nn1 (stereo unspecified) | . | . | 0 | -3 | 7 | -1
CCOC(=O)[C@@]12CCCC3=C1N(CCC3)C(=O)[C@H]2CC(=O)NCCCN1CCCC1=O | . | . | -1 | 0 | 2 | -1
Cc1[nH]c2ccc(F)cc2c1CCN(Cc1cccnc1)C(=S)Nc1cccc(F)c1 | -1 | -1 | 0 | -1 | -1 | -1
CC(C)(C)C1=CC(CC(N)=O)(C(C)(C)C)OC1=O (stereo unspecified) | . | . | 1 | -1 | 0 | -1
